Hit rate of the full screen: of about 48,000 compounds, about 13,000 (27%) showed an effect of 50% or more. Some of the results follow.
What follows are compounds tested on Wolbachia pipientis (assay: Anti-Wolbachia Cell-Based Screen). Details: 5 µM.
Format: functional
Design: scale not given: in the data most compounds retested in dose-response had high values

Row | Structure (SMILES) | Percent Effect [%]
1 | CCc1nc(CN(C)C2CCN(Cc3nnc(C4CCC4)o3)C2)no1 (centres undefined) | 110.6
2 | Cc1nc(C)c(C(=O)N2CCC(Nc3cccnc3)CC2)s1 | 6.028
3 | CCN(CC)c1ccc2ccc(C(=O)N(C)C)cn12 | -16.77
4 | Cc1ccc2c(c1)CN(C(=O)c1ccncc1)C(CN(C)C)CO2.Cl (centres undefined) | 112.6
5 | Cc1ccc(CN2C[C@H](OCCN(C)C)[C@H]3OCCC[C@H]32)o1.O=C(O)C(F)(F)F.O=C(O)C(F)(F)F | 11.84
6 | CC(C)c1nc2c(n1C)CCN(CC(=O)Nc1ccncc1)C2 | 127.6
7 | CC(C)CC(=O)N1CCC2(CC1)OC(C(N)=O)Cn1ccnc12.O=C(O)C(F)(F)F (centres undefined) | 113.8
8 | Cc1cc(C)c(CNC(=O)N(C)Cc2nnc3n2CCC3)c(=O)[nH]1 | 2.2
9 | CCc1nc(Cn2cncc(Br)c2=O)no1 | 3.979
10 | CC(NC(=O)C1CCN(C(C)C)CC1)c1nncn1C1CCCC1 (centres undefined) | -21.33
11 | O=C(NCCC(=O)N1CCCc2ccccc21)c1c(O)cc(F)cc1F | 3.729
12 | Cc1ccc(C)c(NC(=O)N2CCC3(CC2)NC(=O)CC3C(=O)O)c1 (centres undefined) | -4.672
13 | Cc1noc(C)c1CN1C(=O)[C@H]2CC[C@@H]1CN(Cc1cccnc1N)C2 | 18.74
14 | Cc1nsc(N2CCCN(c3ccc(C#N)cn3)CC2)n1 | 7.107
15 | Cc1ccsc1-c1nccn1CCS(C)(=O)=O | -15.8
16 | O=C(c1ccoc1)N1CCCn2nnc(COCC3CC3)c2C1 | -7.176
17 | Cc1nc(C(Cc2ccsc2)NC(=O)CN2CCOCC2)sc1C (centres undefined) | 171.6
18 | CCc1cc(NC2CCN(CC(N)=O)CC2)nc(N2CCCCC2)n1 | 3.351
19 | Nc1nccnc1C(=O)N1CCN(Cc2cccc3ccccc23)CC1 | -30.2
20 | COCCS(=O)(=O)N(Cc1ccsc1)c1ccccc1 | -9.25
21 | COc1cc(C2CC(=O)Oc3cc(C)[nH]c(=O)c32)ccc1OC(F)F (centres undefined) | 2.33
22 | CN1CC2(CCN(C(=O)c3ccc4nonc4c3)CC2)CC1=O | -11.27
23 | COc1c(CNC2(c3ccc(Cl)cc3)CCC2)c(C)nn1C | -12.89

Row | Structure (SMILES) | Percent Effect [%]
24 | COc1cccc(F)c1-c1nc2c([nH]1)c(C1CC1)nn2C | 3.42
25 | CN(C)C(=O)CCC[S+]([O-])Cc1ccc(F)c(F)c1 (centres undefined) | -13.45
26 | Cc1nc2ccc(C(=O)N3CCn4c(nnc4C4CC4)C3)cc2nc1C | 122.4
27 | CC(NC(=O)COc1ccccc1I)C1CC1 (centres undefined) | 10.59
28 | Cc1cnc(N2CCCC3(CCN(Cc4csc(C)n4)C3=O)C2)nc1.O=C(O)C(F)(F)F.O=C(O)C(F)(F)F (centres undefined) | -16.03
29 | Cc1ccc(CNC(=O)NCc2csc(C)n2)cn1 | -1.986
30 | COc1ccc(C(=O)N2CCC(Oc3cccc(C)c3)(C(=O)O)CC2)o1 | -1.031
31 | CSCC[C@@H](CO)Nc1ccc(-c2nc(-c3ccccc3F)no2)cn1 | -8.084
32 | CN(C)Cc1nnc(C2CCCN(c3nc(C(N)=O)cs3)C2)n1C (centres undefined) | 10.64
33 | Cc1ccc(N2CCC(C(O)Cc3ccccc3)CC2)nn1 (centres undefined) | -17.42
34 | Cc1nc(CN2CCCCC2Cn2cncn2)nc2ccccc12 (centres undefined) | 1.919
35 | CSCC(C)(O)CNC(=O)c1cc(Cl)ccc1Cl (centres undefined) | 2.772
36 | Cc1ccoc1C(=O)N(CCN(C)C)Cc1ccccn1 | -10.81
37 | Cc1nonc1OCCNc1ncnc2sc3c(c12)CCNC3 | -7.187
38 | CSCCC(C)NC(=O)c1cccc(-c2n[nH]c(C)n2)c1 (centres undefined) | -6.222
39 | CS(=O)(=O)c1ccc(OCCNCc2cccc(F)c2)cc1 | -4.841
40 | O=C(NC1CCc2nccn2C1)c1ccc(OCC2CC2)nc1 (centres undefined) | -10.39
41 | CCC(=O)N1CCCN(C(=O)c2cc(C)cc(Br)c2O)CC1 | 5.319
42 | c1csc(-c2cc(CN3CCN(c4cnccn4)CC3)no2)c1 | -0.0676
43 | COCCN(C)C[C@@H]1CN(C(=O)c2ccc(O)c(C)c2)C[C@@H]1CO | 126
44 | COc1cccc(S(=O)(=O)N2C[C@@H](O)[C@H](N(C)C)C2)c1 | 179.9
45 | COc1ccc2c(c1)CC(C1CCOCC1)N(C(=O)c1ccnn1C)C2 (centres undefined) | 146.4
46 | NC(=O)CCC1CCCN(c2ccc3ccc(F)cc3n2)C1 (centres undefined) | 91.08

Row | Structure (SMILES) | Percent Effect [%]
47 | CC(C)c1noc(C2CCCN2S(=O)(=O)N2CCCCCC2)n1 (centres undefined) | 33.89
48 | C/N=C1\c2cc3cc(OC)ccc3n2CCN1C.Cl | 97.02
49 | Cn1c(CN2CCCCC2)nnc1C1CCCN(C(=O)CCC(N)=O)C1 (centres undefined) | 11.64
50 | CCn1c(CN(C)C)nnc1C1CCN(Cc2ccncc2)CC1 | -6.888
51 | CNc1cc2c(nn1)CCN(C(=O)c1ccc3c(c1)CCC3)C2 | 114.4
52 | COc1ccc(F)c(CN2CCCC(O)(CNCC(C)(C)C)C2=O)c1 (centres undefined) | 1.776
53 | CCc1nnc2n1CCN(C(=O)CN(C)Cc1ccccc1)C2 | -3.292
54 | Cc1noc(C)c1CN1CCc2ncnc(-c3ccccc3)c2CC1.O=C(O)C(F)(F)F | 91.91
55 | Cc1ccc(CN2C(=O)CC[C@]23CC[C@@H](NCC2CCOC2)CC3)cc1.O=C(O)C(F)(F)F (some centres undefined) | -23.04
56 | CCc1ncncc1C(=O)NCCNc1ncnc2sccc12 | -23.73
57 | CC(C)c1nnc(NC(=O)N(C)Cc2ccc(C(N)=O)cc2)s1 | 102.8
58 | COC(=O)C1(C)CCN(C(=O)NCCc2c(C)[nH]c3ccccc23)C1 (centres undefined) | -5.132
59 | Cc1ccc(NC2(C(=O)NC(C)c3ncn[nH]3)CCCC2)cc1 (centres undefined) | 4.641
60 | CN(C)C(=O)CN1CCOCC2(CCN(CC3CCOC3)CC2)C1.O=C(O)C(F)(F)F.O=C(O)C(F)(F)F (centres undefined) | -17.88
61 | CCCn1cc(NC(=O)c2cccc(CN3CC=CC3)c2)nn1 | -66.35
62 | CC(=O)N(Cc1ncc(C(C)C)o1)C1CCN(CCn2cccn2)C1 (centres undefined) | 8.925
63 | COc1ccc(CN2CCn3cc(CNC(=O)CC4CC4)nc3C2)cc1.O=C(O)C(F)(F)F | -3.28
64 | Cc1cc(C)n(CCN2CCN(C(=O)c3cc4ccccc4o3)CC2)n1 | 9.033
65 | Nc1nc(CN2CCOC(Cn3cncn3)C2)nc2ccccc12 (centres undefined) | -0.7232
66 | CN(C)C(=O)NCc1nnc2n1CCN(Cc1cccs1)C2 | -18.34
67 | CN(CCNC(=O)Nc1nccs1)Cc1ccc(F)cc1 | 98.5
68 | CC1=N[C@@]2(CC[C@@H]3CN(S(=O)(=O)C4CC4)C[C@@H]32)C(=O)N1CC(C)C | 6.738
69 | CC(OCC1CC1)C(=O)Nc1ccn(Cc2ccccc2)n1 (centres undefined) | -8.999

Row | Structure (SMILES) | Percent Effect [%]
70 | NC(=O)N1CCCN(CCc2nc(-c3cccc(Cl)c3)no2)CC1 | 5.099
71 | CC(CC(=O)N1CCCS1(=O)=O)c1ccccc1C(F)(F)F (centres undefined) | -9.75
72 | Cn1ccc(C(=O)N2CCCC(Cc3cccc4cccnc34)C2)n1 (centres undefined) | 100.6
73 | CN(Cc1cc2n(n1)CCN(C(=O)c1cccnc1)C2)Cc1nccs1 | 89.98
74 | CN(Cc1cnc(C(C)(C)C)nc1)Cc1nc2ccc(F)cc2[nH]1 | 92.92
75 | C[C@@H]1CN(C(=O)c2ccccc2F)C[C@]12CCN(CCN(C)C)C2=O | 90.27
76 | CCCS(=O)(=O)N1C[C@H](N(C)Cc2ccco2)[C@@H]2OCCC[C@@H]21.O=C(O)C(F)(F)F | -9.069
77 | O=C1CC(c2ccc(C(=O)O)cc2)c2ncn(-c3cccnc3)c2N1 (centres undefined) | -9.053
78 | CC(=O)Nc1nc(-c2ccc(F)cc2)c[nH]1 | 8.711
79 | CN1CCCN(C(=O)c2cccn2-c2ccc3c(c2)OCCO3)CC1 | 88.31
80 | CC(=O)N1N=C(c2ccncc2)OC1C(=O)N(C)CCc1ccccc1 (centres undefined) | 108.6
81 | c1ccc(Cn2cc(CNCC3CCCN3c3cccnn3)cn2)cc1 (centres undefined) | 20.91
82 | CCN(C(=O)NCCc1ccccc1Cl)C(C)CS(C)(=O)=O (centres undefined) | -2.563
83 | Cc1ccc2oc(=O)n(CC(=O)N3CCC4(CC3)CN(C)C(=O)O4)c2c1 | -3.778
84 | Cc1cccc(C(=O)N2CCCSCC2CN2CCCC2)c1 (centres undefined) | 114.9
85 | COc1cc(NC(=O)NCc2cc(C)oc2C)cc(OC)c1 | -2.456
86 | CN(CC(F)(F)F)C(=O)CNC(=O)Cc1ccccc1O | -0.134
87 | CN(CC1CCCCC1)C(=O)c1cn(C)nc1-c1cccnc1 | 20.64
88 | CC(C)C(=O)Nc1ccc(Sc2nncn2C)c(Cl)c1 | 7.85
89 | Cc1ccc(N2CCCC(NC(=O)C(C)(C)C#N)C2=O)cc1 (centres undefined) | -7.395

— ChEMBL document CHEMBL3988442, “University of Dundee, Small-Polar-MMV Screening Library” (2021)
